Assay outcomes from PubChem.
Only some compounds are listed: those with a hit (about 12% of all), similar ones and a draw of the others.
Sfp inh – qHTS Assay for Inhibitors of Bacillus subtilis Sfp phosphopantetheinyl transferase (PPTase). Biochemical Sfp PPTase activity, qHTS. Potency, µM, for inactives: largest response in the series, negative = inhibition, actives largely listed as inhibitors. 310,000 compounds, 3.5% hits;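 also: the enzyme is Sfp with the accession as filed and its product quenches rhodamine fluorescence; potency is read from the fitted curve at half-maximal effect; 0% = enzyme reaction without inhibitor and -100% = no enzyme wells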
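With Hepes-Na pH 7.6 buffer containing 10 mM MgCl2, Sfp (15 nM) modified BHQ-2-YbbR (12.5 uM) using rhodamine-CoA (5 uM). Two reads 30 minutes apart at 525/598 nm yielded each well's rate.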
TDP1 block – qHTS Assay for Inhibitors of Tyrosyl-DNA Phosphodiesterase (TDP1) | AID 485290, 2010 | 350,000 compounds, 0.28% hits | recombinant TDP1, AlphaScreen DNA substrate cleavage | Potency, µM (series often up to 130 µM), for the others: at the top dose activity change, negative = inhibition, actives largely listed as inhibitors | Tyrosyl-DNA phosphodiesterase 1 (Homo sapiens), Q9NUW8; also: potency is read from the fitted curve at half-maximal effect; % is scaled to controls: 0 for no effect and ±100 for the full control effect; nearly all actives have a fitted effect of over 40% in size
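Tdp1 1 nM final; 15 min RT w/ cpd; substrate 15 nM, 5 min; beads 10 ug/ml, 10 min; AlphaScreen read. Neg ctrl: no enzyme.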
HP1b chromo inh – HTS for Inhibitors of HP1-beta Chromodomain Interactions with Methylated Histone Tails | Potency, µM (series often up to 114 µM), for the others: at the top dose activity change, negative = inhibition, hits mostly inhibitors | AID 540317, 2011 | Chromobox protein homolog 1 (Homo sapiens), P83916 | 390,000 compounds, 0.56% hits | AlphaScreen HP1-beta / biotin-H3K9me3 peptide binding; also: potency is read from the fitted curve at half-maximal effect; nearly all actives have a fitted effect of over 70% in size
Target sequence (P83916 whole entry, looked up): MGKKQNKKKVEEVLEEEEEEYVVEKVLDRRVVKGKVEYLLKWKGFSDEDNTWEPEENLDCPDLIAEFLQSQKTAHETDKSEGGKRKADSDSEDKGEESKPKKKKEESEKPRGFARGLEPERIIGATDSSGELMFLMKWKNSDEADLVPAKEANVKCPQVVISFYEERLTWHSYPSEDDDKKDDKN
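Compound inhibition of the preformed complex between 50 nM HP1-beta and 50 nM biotinylated H3K9me3 peptide was read by AlphaScreen. Buffer was PBS pH 7.4 with 0.01% Tween-20. Incubations ran 30 min at room temperature, with 10 ug/mL donor/acceptor beads.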
G9a inh-1 – qHTS Assay for Inhibitors of Histone Lysine Methyltransferase G9a; G9a H3K9 monomethylation, AlphaScreen, 2 h; 350,000 compounds, 8.8% hits; Potency, µM (doses to about 102 µM), without a hit: top-dose activity, negative = inhibition, usual class: inhibitors; also: potency is read from the fitted curve at half-maximal effect; % is scaled to controls: 0 for no effect and ±100 for the full control effect; nearly all actives have a fitted effect of over 75% in size
Target sequence (Q96KQ7 913-1193 limits assumed): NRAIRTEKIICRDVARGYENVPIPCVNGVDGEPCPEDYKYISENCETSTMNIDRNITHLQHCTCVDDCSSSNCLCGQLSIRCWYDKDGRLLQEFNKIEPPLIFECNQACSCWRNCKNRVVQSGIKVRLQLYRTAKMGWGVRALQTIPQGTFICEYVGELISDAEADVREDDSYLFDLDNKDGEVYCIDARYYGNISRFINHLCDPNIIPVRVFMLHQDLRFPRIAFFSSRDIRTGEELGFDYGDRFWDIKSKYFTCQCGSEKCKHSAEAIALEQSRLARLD
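Readings reflect AlphaScreen signal from monomethyl-H3K9 antibody detection. HMT at 20 nM; substrate b-H3K9 500 nM; cofactor SAM 20 uM; 2 h RT reaction; compounds tested as titrations in qHTS with 15 min preincubation.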
JMJD2A Tudor inh – qHTS Assay for Inhibitors of JMJD2A-Tudor Domain. Potency, µM (titrated, usually from 114 µM), without a hit: top-dose activity change, negative = inhibition, most hits filed as inhibitors. Lysine-specific demethylase 4A (Homo sapiens), O75164. 390,000 compounds, 4.4% hits. AlphaScreen JMJD2A-Tudor / H3K4me3 peptide binding; also: potency is read from the fitted curve at half-maximal effect; % is scaled to controls: 0 for no effect and ±100 for the full control effect; nearly all actives have a fitted effect of over 50% in size
BAZ2B inh – qHTS Assay for Inhibitors of BAZ2B; Bromodomain adjacent to zinc finger domain protein 2B (Homo sapiens), Q9UIF8; AlphaScreen BAZ2B-H3K14Ac peptide displacement; Potency, µM (top dose mostly 114 µM), for inactives: at the highest dose activity change, negative = inhibition, usual class: inhibitors; 360,000 compounds, 4.4% hits; AID 504333, 2011; also: potency is read from the fitted curve at half-maximal effect; % is scaled to controls: 0 for no effect and ±100 for the full control effect; nearly all actives have a fitted effect of over 60% in size
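In this displacement format the biotinylated H3(5-23) peptide acetylated at Lys14 serves as ligand at 50 nM, with BAZ2B at 50 nM in PBS pH 7.4 containing 0.01% Tween-20. Donor and acceptor beads are 10 ug/mL final.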
JMJD2E inh-1 – Inhibitors of Human Jumonji Domain Containing 2E (JMJD2E): 8HQs - Round 1; shares compounds with BAZ2B inh; JMJD2E demethylase, FDH-coupled NADH fluorescence; Potency, µM (highest dose often 57 µM), without a hit: at the highest dose activity, negative = inhibition, actives largely listed as inhibitors; 130 compounds, 89% hits; AID 493212, 2011
JMJD2E inh-2 – Confirmation qHTS Assay for Inhibitors of Human Jumonji Domain Containing 2E (JMJD2E). shares compounds with JMJD2A Tudor inh. Recombinant JMJD2E, FDH-coupled NADH fluorescence (FDH is formaldehyde dehydrogenase). Potency, µM (series often up to 56.8 µM), without a hit: at the highest dose activity change, negative = inhibition, hits mostly inhibitors. 140 compounds, 93% hits
FDH counter – Counterscreen for JMJD2E Inhibitors: qHTS Assay for Inhibitors of Formaldehyde Dehydrogenase (FDH); shares compounds with JMJD2A Tudor inh; FDH enzyme assay, NADH fluorescence kinetic; Potency, µM (doses to about 56.7 µM), without a hit: top-dose activity, negative = inhibition, hits mostly inhibitors; 140 compounds, 10% hits; AID 2680, 2010
JMJD2E MS inh – MALDI-TOF-MS Assay for Inhibitors of Human Jumonji Domain Containing 2E (JMJD2E). shares compounds with JMJD2A Tudor inh. recombinant JMJD2E demethylation, MALDI-TOF-MS. Potency, µM, usual class: inhibitors. 45 compounds, 90% hits. AID 2688, 2010;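 active = compounds whose IC50 for blocking JMJD2E demethylation is below 100 µM; inconclusive = dose dependent effect but IC50 above 100 µM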
G9a inh-2 – qHTS Assay for Inhibitors of Histone Lysine Methyltransferase G9a: Hit Confirmation. Potency, µM, hits mostly inhibitors. shares compounds with JMJD2A Tudor inh. G9a H3K9 monomethylation, AlphaScreen, 2 h. 370 compounds, 89% hits. AID 588344, 2011; also: potency is read from the fitted curve at half-maximal effect; nearly all actives have a fitted effect of over 65% in size
RGS4 confirm – qHTS for Inhibitors of Regulator of G Protein Signaling(RGS) 4: Hit Validation | shares compounds with JMJD2A Tudor inh | RGS4 GAP activity, Transcreener GDP fluorescence polarization | Potency, µM, most hits filed as inhibitors | 25 compounds, 80% hits
Target sequence (P49798 whole entry, looked up): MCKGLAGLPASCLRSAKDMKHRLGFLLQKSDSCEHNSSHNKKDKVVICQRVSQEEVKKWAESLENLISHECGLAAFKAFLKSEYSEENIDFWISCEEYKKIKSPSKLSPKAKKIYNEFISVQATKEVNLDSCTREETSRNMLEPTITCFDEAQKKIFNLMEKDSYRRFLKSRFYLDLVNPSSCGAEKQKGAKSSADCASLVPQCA
* = called active by the depositor; ? = inconclusive; . = no result given; ! = a repeat was not active; [ ] = another dose, or the depositor's remark. Unless noted, calls follow the shape of the dose curve; as a rule, active = well fitted curve in the direction sought with a large enough effect; inconclusive = small, poorly fitted or top-dose-only effect, or another doubt; inactive = no such curve, though single readings can be large; an effect the other way counts as inactive or inconclusive.

SMILES	Sfp inh	TDP1 block	HP1b chromo inh	G9a inh-1	JMJD2A Tudor inh	BAZ2B inh	G9a inh-2	others
CC1(C)Cc2c(sc3nc(SCC(=O)O)nc(N)c23)CO1	25%	.	33%	21%	-13%	-3%	.
CCC(C(=O)N1CCN(Cc2ccc3c(c2)OCO3)CC1)n1c(=O)[nH]c2ccccc2c1=O (stereo not drawn)	10%	4%	42%	9%	-13%	-5%	.
Oc1c(CNc2ccccc2)cc(COCc2ccccc2)c2cccnc12	.	2%	21%	-36%[12.7 µM]	-17%	50µM*	.	JMJD2E inh-1=11µM*;JMJD2E inh-2=7.9µM*;FDH counter=-9%
COc1ccc(-n2nc3cc(C)c(N)cc3n2)cc1Cl	79µM*	.	15%	0.71µM*	56µM*	79µM*	0.5*
Cc1ccc(C(=O)Nc2cc(-c3ccn[nH]3)c(C)n(N)c2=O)cc1	10%	6%	9%	-5%	-4%	-13%	.
COC(=O)c1ccc(OC(C)=O)c2ncccc12	.	.	.	.	.	.	.	JMJD2E inh-1=13µM*;JMJD2E inh-2=14µM*;FDH counter=-18%
COC(=O)c1c(-c2cccs2)csc1NC(=O)COc1ccccc1	.	-13%	-8%	1.8µM*	-28%	?	4.1*
CCC(C)[C@H](NC(=O)N1CC(=O)Nc2ccccc21)C(=O)N[C@H](C(=O)O)c1ccccc1 (stereo partly drawn)	2%	5%	24%	?	1%	0%	.
CCS(=O)(=O)N1CCN(Cc2ccccc2OC)CC1	28µM*	6%	?	2.5µM*	3.2µM*	22µM*	?
O=C(Nc1ccc(N2CCOCC2)c(F)c1)c1ccncc1	2%	7%	25%	-2%[12.7 µM]	-12%	5%	.
CC(NC(=O)CSc1n[nH]c(-c2ccccc2Cl)n1)c1nc2ccccc2[nH]1 (stereo not drawn)	.	0%	28%[57 µM]	3%[59 µM]	-3%	0%	.
CCn1cnc2cc(NCc3nc4ccccc4n3C)ccc21	2%	7%	-4%	2.5µM*	-35%	?	?
Cc1cc(-c2nnc(SCC(=O)NC3CC3)n2C(C)C)cs1	7%	1%	30%	47%	-3%	-2%	.
Cc1ccc(S(=O)(=O)NC(Cc2ccccc2)C(=O)O)cc1C (stereo not drawn)	11%	.	19%	4%	5%	3%	.
CCn1c2ccccc2c2cc(CN3CCN(Cc4ccc(Br)cc4)CC3)ccc21	.	-6%[12.3 µM]	?	0.89µM*	4.5µM*	25µM*	25*
O=C(COc1ccccc1)Nc1nnc(S(=O)(=O)Nc2ccccc2)s1	19%	4%	46%	?	?	1.4µM*!	?
CC(NS(=O)(=O)c1ccc(Cl)cc1)C(=O)OCC(=O)Nc1ccc(N(C)C)cc1 (stereo not drawn)	.	8%	-34%	2.5µM*	?	?	4*
COc1ccc(C(=O)NCCn2cc(SCc3c(F)cccc3Cl)c3ccccc32)cc1	.	7%	13%	5%[59 µM]	-18%	-14%	.
Cc1cccc(OCC(=O)N(C)CCc2ccccn2)c1	-12%	.	?	?	?	35µM*	10*
O=C(O)C1C2C=CC(C3CC23)C1C(=O)O (stereo not drawn)	8%	.	4%	-6%[59 µM]	-19%	9%	.
Cc1ccc(N2C(=O)CC(Sc3ncn[nH]3)C2=O)cc1C (stereo not drawn)	50µM*	-1%	-62%	2µM*	10µM*	?	.	JMJD2E inh-2=7.1µM*;FDH counter=0.22µM*
O[C@@H]1COC2[C@@H](O)CO[C@@H]21 (stereo partly drawn)	-6%	8%	.	.	.	.	.
Cc1ccc(OCC(=O)Nc2cccc(-c3nc4ccccc4s3)c2)cc1	.	3%	-14%	2.5µM*	-12%	1%	11*
CCN(CC)c1ccc(NC(=O)c2cc(OC)cc(OC)c2)c(C)c1	5%	7%	-34%	2.5µM*	?	40µM*	3.2*
CC(=O)Nc1ccccc1OC1=N[S+](=O)([O-])c2ccccc21	.	0%	.	.	-10%	.	.
CCN(CC)c1ccc(NC(=O)c2cnn3c(C(F)F)cc(-c4ccccc4)nc23)cc1	.	-1%	?	2µM*	8.9µM*	2.5µM*	4.6*
CCOc1ccc(S(=O)(=O)Nc2nc3ccccc3nc2N2CCN(C)CC2)cc1	9%	-2%	30%	?	-12%	-28%	?
Cc1cn2c(=O)cc(COc3cccc(NC(=O)c4ccc(C(C)(C)C)cc4)c3)nc2s1	.	4%	16%	0.79µM*	-24%	-35%	?
CC(Oc1ccc(Cl)cc1)c1ccc(C#N)c(=O)[nH]1 (stereo not drawn)	18%	1%	27%	-4%[12.7 µM]	-5%	?	.
